We go through 27 compounds from PubChem BioAssay (NCATS).

Values without a mark were called inactive. Inconclusive results are not listed. Active and inactive are the calls of the source. Calls follow the shape of the dose curve; as a rule, active = well fitted curve in the direction sought with a large enough effect; inconclusive = small, poorly fitted or top-dose-only effect, or another doubt; inactive = no such curve, though single readings can be large; an effect the other way counts as inactive or inconclusive.

For assay [1], the target named is Ubiquitin carboxyl-terminal hydrolase 1 (Homo sapiens) (UniProt O94782). The experiment in a line: Inhibitors of USP1/UAF1: Pilot qHTS (AID 504865).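 Also: rhodamine fluorescence freed from ubiquitin-rhodamine substrate followed over time; top concentration of the series differs between compounds; nearly all actives have a fitted effect of over 35% in size.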 A digest of the protocol: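 Deubiquitinase activity followed as kinetic rhodamine fluorescence release from 150 nM Ub-Rho. 1 nM USP1/UAF1 with compound, after 15 min room-temperature preincubation, in HEPES pH 7.8 buffer containing TCEP, EDTA, BSA and Tween-20.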
Sequence of Ubiquitin carboxyl-terminal hydrolase 1 (Homo sapiens) (O94782 whole entry, looked up): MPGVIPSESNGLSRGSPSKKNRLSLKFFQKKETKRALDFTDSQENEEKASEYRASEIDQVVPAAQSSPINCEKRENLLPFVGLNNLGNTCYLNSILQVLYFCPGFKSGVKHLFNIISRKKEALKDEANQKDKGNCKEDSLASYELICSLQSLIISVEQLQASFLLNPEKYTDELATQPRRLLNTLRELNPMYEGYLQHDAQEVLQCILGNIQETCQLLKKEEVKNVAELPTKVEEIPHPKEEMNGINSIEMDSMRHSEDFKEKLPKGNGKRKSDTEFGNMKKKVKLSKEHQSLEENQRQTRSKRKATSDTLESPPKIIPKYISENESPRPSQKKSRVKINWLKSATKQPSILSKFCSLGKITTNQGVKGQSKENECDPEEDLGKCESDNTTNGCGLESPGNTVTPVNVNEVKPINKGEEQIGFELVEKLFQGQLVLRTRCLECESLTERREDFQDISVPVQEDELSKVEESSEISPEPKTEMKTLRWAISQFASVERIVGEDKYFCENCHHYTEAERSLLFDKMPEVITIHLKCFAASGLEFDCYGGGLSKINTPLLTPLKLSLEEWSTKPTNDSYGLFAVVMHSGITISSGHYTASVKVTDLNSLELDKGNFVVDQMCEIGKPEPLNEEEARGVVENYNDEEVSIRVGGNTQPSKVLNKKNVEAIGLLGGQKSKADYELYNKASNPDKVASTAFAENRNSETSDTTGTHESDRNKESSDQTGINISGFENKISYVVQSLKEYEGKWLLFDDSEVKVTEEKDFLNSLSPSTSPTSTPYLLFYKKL
In general terms: qHTS replaces the single test concentration by a dilution series.

The test system of the next assay is CP247. Description: qHTS profiling for inhibitors of Plasmodium falciparum proliferation (AID 504749). Also: nearly all actives have a fitted effect of over 60% in size. Also: potency is read from the fitted curve at half-maximal effect. Conditions: P. falciparum in erythrocytes, SYBR Green DNA, 72 h; series mostly up to 28.7 µM. A digest of the protocol:
(§1)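 Three-day growth assay of blood-stage parasites in erythrocytes (0.3% parasitemia, 2.5% hematocrit) at 37 C, 5% CO2, quantified by SYBR Green DNA staining after overnight detergent lysis.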

The subject of a further assay is P93_24. The assay is described as above. To be noted: P. falciparum in erythrocytes, SYBR Green DNA, 72 h; series mostly up to 28.7 µM. An outline of the steps:
as §1

The subject of another assay is GB4. The assay is described as above. To be noted: P. falciparum in erythrocytes, SYBR Green DNA, 72 h; series mostly up to 28.7 µM. A digest of the protocol:
as §1

Another assay has as its system W2. The description is as above. Conditions: P. falciparum in erythrocytes, SYBR Green DNA, 72 h; series mostly up to 28.7 µM. An outline of the steps: as §1
A further assay has as its system ICS. Described as above. Conditions: P. falciparum in erythrocytes, SYBR Green DNA, 72 h; series mostly up to 28.7 µM. An outline of the steps: as §1
For assay [2], the target named is Cytochrome P450 3A4 (Homo sapiens) (UniProt P08684). The experiment in a line: qHTS Assay for Inhibitors and Substrates of Cytochrome P450 3A4 (AID 884). Also: nearly all actives have a fitted effect of over 50% in size. An outline of the steps:
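20 nM human CYP3A4 with 25 uM Luciferin-PPXE (at KM) in 200 mM KPO4, preincubated 10 min with compound; NADPH regeneration started a 60 min RT reaction. Luciferin detected by luminescence, normalized to 57 uM ketoconazole as full inhibition.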

The nature of assay [3]: Confirmation and Secondary Assay for Modulators of Hemoglobin Beta Chain Splicing at IVS2 705 locus (AID 930).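 Also: HeLa cells stably expressing the EGFP-705 splicing reporter; GFP fluorescence per well restored by corrected splicing of the IVS2-705 intron in EGFP.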 A digest of the protocol: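 Secondary splice-site specificity test uses HeLa expressing CMV-driven EGFP interrupted by IVS2-705; cells were treated 2 days at 37C with 500 nM antisense PNA as positive control.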
The nature of assay [4]: qHTS for Inhibitors of Plasmodium falciparum (DD2) proliferation (AID 504314).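 Also: parasite DNA measured by SYBR Green fluorescence after red cell lysis.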 An outline of the steps: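 Fluorescence read-out (ex 485/em 535 nm) of SYBR Green-stained parasite DNA quantifies intraerythrocytic growth. Cultures at 0.3% parasitemia and 2.5% hematocrit were treated for 72 h; data normalized to DMSO and 0.29 uM artemisinin wells.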
A short description of assay [5]: qHTS for Inhibitors of Plasmodium falciparum (GB4) proliferation (AID 504315). Also: nearly all actives have a fitted effect of over 50% in size. Also: potency is read from the fitted curve at half-maximal effect. An outline of the steps: (§2)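 Erythrocytes infected with P. falciparum line (0.3% parasitemia, 2.5% hematocrit final) incubated with compounds 72 h at 37 °C, 5% CO2; SYBR Green lysis buffer added, fluorescence read next day. Normalized to 0.29 uM artemisinin and DMSO.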
Assay [6] can be described thus: qHTS for Inhibitors of Plasmodium falciparum (7G8) proliferation (AID 504316). Also: nearly all actives have a fitted effect of over 65% in size. Also: potency is read from the fitted curve at half-maximal effect. An outline of the steps:
as §2

Assay [7] is described as follows: qHTS for Inhibitors of Plasmodium falciparum (HB3) proliferation (AID 504318). Also: nearly all actives have a fitted effect of over 60% in size. An outline of the steps: as §2
The nature of assay [8]: qHTS for Inhibitors of Plasmodium falciparum (CP250) proliferation (AID 504320). An outline of the steps:
as §2

Sequence of Cytochrome P450 3A4 (Homo sapiens) (P08684 whole entry, looked up): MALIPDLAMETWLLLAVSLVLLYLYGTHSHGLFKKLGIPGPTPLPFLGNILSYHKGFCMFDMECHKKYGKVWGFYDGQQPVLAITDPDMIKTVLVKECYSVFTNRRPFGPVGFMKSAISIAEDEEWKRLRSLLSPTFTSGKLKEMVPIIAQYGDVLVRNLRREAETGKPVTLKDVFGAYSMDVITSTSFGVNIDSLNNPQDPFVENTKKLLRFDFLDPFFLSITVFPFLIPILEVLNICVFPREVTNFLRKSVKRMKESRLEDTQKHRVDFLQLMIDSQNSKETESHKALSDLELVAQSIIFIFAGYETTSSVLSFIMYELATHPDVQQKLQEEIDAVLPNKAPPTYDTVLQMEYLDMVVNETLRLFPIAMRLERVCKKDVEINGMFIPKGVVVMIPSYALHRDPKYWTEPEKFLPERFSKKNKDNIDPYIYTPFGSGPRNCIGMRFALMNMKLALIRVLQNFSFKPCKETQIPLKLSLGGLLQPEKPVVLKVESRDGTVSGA

`CCC(C)C(N)C(=O)O` (stereo not given): the Potency result (in [1]; in the assay with CP247; with P93_24) was “inactive” throughout.

For `CC(C)CCCC(C)C1CC(=O)C2=C3CCC4CC(O)CCC4(C)C3CCC21C` (stereo not given), the Potency result in the assay with CP247, in the assay on GB4 and in the assay with P93_24 was “inactive” each time. Further, in the assay with W2, the Potency was 7.57 µM (active).

On to `C=C1CC2C3C=C(C)C4=CC(=O)CCC4(C)C3CCC2(C)[C@@]1(OC(C)=O)C(C)=O` (stereo not given in full), for which, in the assay on CP247, the Potency entry is “inactive”.

As for `COc1ccc(C(=O)/C(Br)=C/C(=O)O)cc1`, the Potency entry (in assay [1]; in the assay with CP247; with P93_24) was “inactive” each time.

For `CC1(C)O[C@@H]2C[C@H]3[C@@H]4CCC5=CC(=O)C=C[C@]5(C)[C@H]4C(O)C[C@]3(C)[C@]2(C(=O)CO)O1` (stereo not given in full), the Potency result (in assay [1]; with CP247) was “inactive” throughout.

As to `Nc1nc(Cl)nc2c1ncn2[C@@H]1O[C@H](CO)[C@H](O)C1F` (stereo not given in full), the Potency result (in assay [1]; in the assay with CP247; with GB4; in the assay with ICS; with P93_24; with W2) was “inactive” throughout.

Take `C[C@H](CN1c2ccccc2Sc2cccnc21)N(C)C`: in assay [1], the Potency result was “inactive”. Further, the Potency in the assay on CP247 was 3.98 µM (active); with GB4, 6.75 µM (active); in the assay with P93_24, 8.91 µM (active); with W2, 1.69 µM (active).

With `C/C=C1/NN(CCCN2CCN(c3cccc(Cl)c3)CC2)C(=O)N1CCOc1ccccc1`, the Potency entry in the assay with CP247 and with P93_24 was “inactive” in each case. The Potency in the assay with W2 was 5.36 µM (active).

With `C[C@]12CCC(=O)C=C1[C@@H]1C[C@H]1[C@H]1[C@@H]3[C@@H]4C[C@H]4[C@@]4(CCC(=O)O4)[C@@]3(C)CC[C@@H]12`, the Potency entry (in [1]; with CP247; in the assay on GB4; with P93_24) was “inactive” throughout.

Turning to `C[C@]12CC[C@@H]3c4ccc(O)cc4CC[C@H]3[C@@H]1CCC2OC(=O)CCC1CCCC1` (stereo not given in full), the Potency result with CP247 and with GB4 was “inactive” throughout. Also, the Potency in the assay with ICS was 12.6 µM (active).

`CC1=C(C/C=C(\C)CCCC(C)CCCC(C)CCCC(C)C)C(=O)c2ccccc2C1=O` (stereo not given): the Potency result with CP247 was “inactive”. Besides, the Potency with ICS is 3.98 µM (active); in the assay with W2 it was 4.78 µM (active).

`Cc1c(C)c2c(c(C)c1O)CCC(C)(CCCC(C)CCCC(C)CCCC(C)C)O2` (stereo not given): the Potency entry (in assay [2]; in assay [3]; in the assay on CP247; with GB4; in the assay on P93_24; in the assay with W2) was “inactive” in each case.

`CC(C)(C)NC[C@H](O)CSc1nc(-c2ccc(C(N)=O)s2)cs1`: the Potency result (in assay [1]; with CP247; in the assay on GB4; in the assay on P93_24; with W2) was “inactive” in each case.

On to `CC1CN(c2c(F)c(N)c3c(=O)c(C(=O)O)cn(C4CC4)c3c2F)CC(C)N1` (stereo not given), for which the Potency result (in [1]; in the assay on CP247; in the assay on GB4; in the assay with ICS; with P93_24; with W2) was “inactive” each time.

With `CC1=C(c2ccc(NN=C(C#N)C#N)cc2)NNC(=O)C1`, the Potency result with ICS, in the assay with P93_24 and with W2 was “inactive” throughout.

As for `COC(=O)C1C2CC3c4[nH]c5cc(OC)ccc5c4CCN3CC2CC(OC)C1OC` (stereo not given), the Potency entry (in [1]; in the assay with CP247; in the assay on GB4; with ICS; in the assay with P93_24) was “inactive” each time.

For the compound `O=C(O)C[CH2][Ge](=[O])[O][Ge](=[O])[CH2]CC(=O)O`, the Potency entry (in assay [1]; in the assay with CP247; with GB4; with ICS; in the assay with P93_24; in the assay on W2) was “inactive” in each case.

On to `CCCSS/C(CCO)=C(/C)N(C=O)Cc1cnc(C)nc1N`, for which the Potency entry (in assay [1]; with CP247; in the assay with P93_24; with W2) was “inactive” each time.

`CC1CCC(O)C/C1=C\C=C1/CCCC2(C)C1CCC2C(C)/C=C/C(C)C(C)C` (stereo not given): the Potency in the assay on ICS is 11.2 µM (active).

Take `Oc1cc2cc(CCN3CCN(c4nsc5ccccc45)CC3)c(Cl)cc2[nH]1`: the Potency in the assay with CP247 was 10 µM (active); in the assay on ICS it was 6.31 µM (active).

With `C=CCN1c2ccccc2[C@]23C[C@@H](C(=O)OC)N(S(=O)(=O)c4ccc([N+](=O)[O-])cc4)C2=NC(C(=O)OC)=C(C(=O)OC)[C@H]13`, the Potency entry in [4] is “inactive”. The values for the Potency in assay [5] and in assay [6] were 1.51 µM (active) and 1.69 µM (active), respectively.

Regarding `CC#CCN1c2ccccc2[C@]23C[C@@H](C(=O)OC)N(C(=O)C4CCC4)C2=NC(C(=O)OC)=C(C(=O)OC)[C@H]13`, in assay [4], the Potency result is “inactive”.

As to `CC#CCN1c2ccccc2[C@]23C[C@@H](C(=O)OC)N(S(=O)(=O)c4ccc(C(F)(F)F)cc4)C2=NC(C(=O)OC)=C(C(=O)OC)[C@H]13`, in [4], the Potency entry was “inactive”. Further, the Potency in [5] is 1.9 µM (active).

On to `C=CCN1CC(C(=O)N(CCCN(C)C)C(=O)NCC)CC2c3cccc4[nH]cc(c34)CC21` (stereo not given), for which, in assay [1], the Potency result is “inactive”. For the same compound, the Potency in the assay with GB4 is 15.1 µM (active); in the assay with ICS, 12.6 µM (active); in the assay on W2 it was 6.01 µM (active).

In the case of `CCCCC1=CC2=CC(=O)C(C)(OC(=O)CC)C(=O)C2=CN1CCCOC(C)C` (stereo not given), the Potency result in assay [4], in assay [5], in assay [6], in [7] and in assay [8] was “inactive” throughout.

With `COC(=O)C1=C(C(=O)OC)[C@@H]2Nc3ccccc3[C@@]23C[C@@H](C(=O)OC)N(S(=O)(=O)c2ccc([N+](=O)[O-])cc2)C3=N1`, the Potency entry in [4] is “inactive”.

Turning to `COC(=O)C1[C@@H](OC)C(OC(=O)COc2ccc(OC)cc2)C[C@@H]2CN3CCc4c([nH]c5cc(OC)ccc45)[C@H]3C[C@H]12` (stereo not given in full), the Potency result in [1] was “inactive”. Also, the Potency in the assay with ICS is 5.01 µM (active); with P93_24, 10 µM (active); in the assay on W2, 8.49 µM (active).
